This note sets out measurements from PubChem BioAssay AID2796 (The Scripps Research Institute Molecular Screening Center, 2010).

Each structure is given as a SMILES string. The whole screen tested about 320,000 compounds, of which about 8,000 (2.5%) were called active. The full list was thinned out, with actives kept by preference. A number with no mark means an inactive call. Cut-off read from the data, not from the text of the source: active = activation above about 47%; inactive = the rest.

Chain of Aryl hydrocarbon receptor (Homo sapiens) (P35869 whole entry, looked up): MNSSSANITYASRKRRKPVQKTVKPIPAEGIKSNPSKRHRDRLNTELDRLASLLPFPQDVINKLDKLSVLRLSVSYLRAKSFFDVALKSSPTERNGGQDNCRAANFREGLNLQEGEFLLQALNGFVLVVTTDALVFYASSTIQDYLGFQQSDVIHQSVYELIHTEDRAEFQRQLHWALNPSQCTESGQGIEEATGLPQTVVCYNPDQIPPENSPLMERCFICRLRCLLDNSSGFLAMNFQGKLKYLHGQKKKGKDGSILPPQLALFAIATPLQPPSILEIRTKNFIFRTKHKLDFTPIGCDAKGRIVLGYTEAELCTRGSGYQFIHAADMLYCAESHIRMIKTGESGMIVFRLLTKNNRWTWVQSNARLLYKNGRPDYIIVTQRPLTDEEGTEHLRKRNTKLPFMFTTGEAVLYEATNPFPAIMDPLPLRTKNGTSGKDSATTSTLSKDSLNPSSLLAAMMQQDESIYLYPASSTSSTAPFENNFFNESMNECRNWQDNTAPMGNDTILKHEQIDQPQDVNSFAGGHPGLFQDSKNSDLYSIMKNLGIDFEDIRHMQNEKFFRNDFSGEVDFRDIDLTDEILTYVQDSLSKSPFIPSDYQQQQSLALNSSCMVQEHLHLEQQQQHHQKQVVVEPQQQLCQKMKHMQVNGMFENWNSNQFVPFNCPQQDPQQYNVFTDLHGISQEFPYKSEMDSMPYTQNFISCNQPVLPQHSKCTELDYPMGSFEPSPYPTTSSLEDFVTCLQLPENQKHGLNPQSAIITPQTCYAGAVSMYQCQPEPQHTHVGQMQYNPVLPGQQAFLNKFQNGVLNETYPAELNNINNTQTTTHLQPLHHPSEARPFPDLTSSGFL

The assay addresses Aryl hydrocarbon receptor (Homo sapiens) (UniProt P35869). The assay is described as follows: AHR activators, primary screen, cell-based, luminescence, luciferase reporter, human (AID 2796).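 Note: 0% = vehicle wells and 100% = reference agonist.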 To be noted: AHR-responsive luciferase reporter cells, at 5 µM, stronger effect = higher value. (In general: In a reporter assay the amount or activity of a reporter protein is the signal.)
`COc1ccc(-c2[nH]nc(-c3ccccc3)c2-c2nc3ccccc3[nH]2)cc1`: the activation was 4.79%.

In the case of `O=C(O)CSc1c2c(nc3cc(C(=O)Nc4cccc(C(F)(F)F)c4)ccc13)CCCC2`, the activation is -2.1%.

In the case of `COC(=O)c1ccc(NC(=O)Nc2ccc(C)cc2)cc1`, the activation is 1.57%.

For `O=C(c1ccc(F)cc1)N1CCCC(C(=O)N2CCCCC2)C1` (stereo not given), the activation is -0.02%.

With `CCOC(=O)N1CCN(C(=O)CSc2nc(C)nc3c2c(=O)n(C)c(=O)n3C)CC1`, the activation was -2.19%.

On to `C/C(=N\Nc1ncc(Cl)cc1Cl)c1ccc(S(=O)(=O)NCc2ccco2)cc1`, for which the activation is 29.9%.

Consider `O=C(Cc1cccs1)Nc1ccc([N+](=O)[O-])cc1`, for which the activation was 0.97%.

Take `COc1ccccc1NC(=O)Nc1nc(CC(=O)Nc2ccccc2F)cs1`: the activation was 25%.

Consider `O=C(NNC(=S)Nc1ccc(Br)cc1Cl)c1ccco1`, for which the activation is 2.47%.

Turning to `CCc1nn(CCCC(=O)Nc2ccc(C)c(C)c2)c(=O)c2cc3occc3n12`, the activation was 4.33%.

Regarding `O=C(Nc1cccc(S(=O)(=O)N2CCCCC2)c1)c1cncc(Br)c1`, the activation is 17.9%.

For the compound `N=c1oc2ccccc2cc1C(=O)NCc1ccccc1`, the activation is -3.55%.

Regarding `O=[N+]([O-])c1cccc(/C([O-])=C(/C(=S)Nc2ccccc2F)[n+]2ccccc2)c1`, the activation was 49.5% (active).

Regarding `Cc1ccc(NC(=O)c2sc3nc(N)c(C#N)cc3c2N)cc1`, the activation is 115% (active).

On to `C=CCN1C2CCCC1CC(NC(=S)Nc1cccc(OC)c1)C2` (stereo not given), for which the activation was -0.24%.

`C=CCNC(=O)c1ccc2c3n(nc2c1)-c1ccc(C)cc1CO3`: the activation is -9.75%.

For the compound `CCCCNC(=O)C1(c2ccc(OC)cc2)CCOCC1`, the activation is 0.03%.

As for `CCOC(=O)N1CCC(Nc2c(NCCCN3CCN(c4ccc(OC)cc4)CC3)c(=O)c2=O)CC1`, the activation is 1.99%.

As to `COc1ccccc1/C=C/C1=NC(=C\N(C)C)/C(=O)O1`, the activation is 57.2% (active).

Regarding `CCOC(=O)C1CCN(C(=O)COc2cccc3ccccc23)CC1`, the activation was 6.85%.

Take `Nc1nnnn1/N=C/c1cccc(Br)c1`: the activation is 0.74%.

As to `COc1ccc(/C=N/Nc2cc(N3CCOCC3)nc(C)n2)c(OC)c1`, the activation is 69.5% (active).

For `Cc1ccc(S(=O)(=O)NCC(=O)N(CC(=O)NC(C)(C)C)Cc2cccs2)cc1`, the activation was 3.31%.

With `COc1ccccc1/C=C/C(=O)NC(=S)N1CCOCC1`, the activation was 43%.

Take `CCOC(=O)C1CCN(c2ncnc3c2c(-c2ccccc2)cn3-c2ccc(C)cc2)CC1`: the activation was -0.73%.

Consider `COc1ccc(COCCN2CCN(S(=O)(=O)c3ccccc3)CCC2=O)cc1`, for which the activation is 2.49%.

With `O=C(NNC(=O)c1cc2c(s1)CCCC2)c1ccccc1`, the activation was 4.72%.

Turning to `O=C(CC1Nc2ccccc2NC1=O)Nc1ccccc1` (stereo not given), the activation was 101% (active).

On to `Cc1ccc(NC(=O)NNC(=O)c2sccc2-n2cccc2)cc1`, for which the activation was 85.8% (active).

Regarding `C=CCSc1nnc(Cn2c(=O)sc3ccccc32)n1C`, the activation is 0.37%.

As for `COc1ccc(OC)c(NC(=O)CC(Cc2ccccc2OC)C(=O)O)c1` (stereo not given), the activation was -3.53%.

Take `COc1ccc2sc(-c3ccc(N(C)C)cc3)c(C#CCO)c2c1`: the activation was 64.8% (active).

Regarding `OCc1n[nH]c(CO)n1`, the activation was -0.81%.

In the case of `Cn1c(SCC(=O)c2ccccc2)ncc(C(=O)Nc2ccc(F)cc2)c1=O`, the activation was 98.3% (active).

Consider `CCCCC(=O)Nc1nc(C)c(-c2csc(Nc3ccc(Cl)cc3)n2)s1`, for which the activation was 49.2% (active).

With `Cc1c(C(=O)Nc2cccc(Cl)c2)cn2c(nc3ccccc32)c1C#N`, the activation was 7.03%.

As for `Cc1ccc(SC(CC(=O)c2ccc(C(C)(C)C)cc2)C(=O)O)cc1` (stereo not given), the activation was -1.16%.

Consider `Cc1[nH]n(C(N)=S)c(=O)c1N=Nc1ccc(Cl)cc1Cl`, for which the activation is 55.6% (active).

Take `CC(NC(=O)CN(C)S(=O)(=O)c1ccc(F)cc1)C1CC2CCC1C2` (stereo not given): the activation is -0.07%.

Consider `CCCCN(CC(=O)NC(C)(C)C)C(=O)C(=O)Nc1ccc2c(c1)OCCO2`, for which the activation was 7.49%.

For the compound `CN(C)CCN(C(=O)C1CCCCC1)c1nc2cc3c(cc2s1)OCO3`, the activation was 4.17%.

For the compound `O=C(N/N=C/c1ccco1)c1ccc(C(=O)N/N=C/c2ccco2)o1`, the activation is 86% (active).

Turning to `CN(Cc1ccccc1)C(=O)C(=O)c1cn(CC(=O)N2CCCC2)c2ccccc12`, the activation is 0.47%.

On to `CCOc1ccc(N(CC(=O)NCCc2ccc(F)cc2)S(=O)(=O)c2ccccc2)cc1`, for which the activation is 0.85%.

`Cc1cc(O)ccc1NC1=CC(=O)CC(C)(C)C1`: the activation is 15.2%.

On to `Cn1ncc(Br)c1C(=O)NCc1cccs1`, for which the activation is -1.33%.

With `CC(C)CNC(=O)C(=O)NCc1ccccc1`, the activation is -0.83%.

For `O=C(COc1ccc(F)cc1Br)NCC1COc2ccccc2O1` (stereo not given), the activation is 2.44%.

In the case of `O=C(Nc1ccccc1)c1ccc2c(c1)OCCCO2`, the activation was -1.81%.

In the case of `CCN(CC)c1ccc2cc(C(N)=O)/c(=N\NC(=O)c3ccncc3)oc2c1`, the activation is 78% (active).

`O=[N+]([O-])c1ccc2[nH]c3c(c2c1)CCCC3O` (stereo not given): the activation was -1.41%.

As for `COC(=O)c1c(C)oc2ccc(N(C(=O)Oc3ccccc3)S(=O)(=O)c3ccccc3)cc12`, the activation was -0.17%.

In the case of `O=C(NC(CC(=O)N1CCN(c2ccccc2)CC1)c1ccccc1)c1ccccc1Cl` (stereo not given), the activation is -0.75%.

In the case of `Cc1ccc(S(=O)(=O)NC(C)C(=O)NCc2ccc(Cl)cc2)cc1` (stereo not given), the activation was 0.98%.

Turning to `COC(C(=O)Nc1ccc(S(=O)(=O)Nc2ccc(C)c(C)c2)cc1)c1ccccc1` (stereo not given), the activation was -0.6%.

With `CC(=O)Oc1ccc(C(=O)Nc2nccs2)cc1`, the activation was 1.87%.

For the compound `Cc1csc(NC(=S)Nc2cccc(Cl)c2)n1`, the activation was 81.2% (active).

Take `O=C(CCNC(=O)c1ccccc1Cl)NN=Cc1ccco1`: the activation is -0.2%.

As to `CCOc1c2ccc(C(=O)NC3CCCc4ccccc43)cc2nn1CC` (stereo not given), the activation is 7.2%.

As for `O=C(Nc1ccc(Br)c2cccnc12)c1ccc(Cn2cc([N+](=O)[O-])cn2)o1`, the activation was 52% (active).

Turning to `O=C(O)c1cccnc1NC1CCCC1`, the activation is -0.53%.

Regarding `CC(Sc1nncn1C)C(=O)NCCC1=CCCCC1` (stereo not given), the activation is -0.01%.

Consider `CSC1=N/C(=C\C=C\c2cccs2)C(=O)S1`, for which the activation is 8.97%.

On to `Cc1ccccc1OCCC(=O)OCC(=O)NC(C)c1ccccc1` (stereo not given), for which the activation is -2.01%.

In the case of `COC(=O)c1ccc(NC(=O)CSc2nc(N)c(NC(=O)c3ccc(Br)o3)c(=O)[nH]2)cc1`, the activation is -1.66%.
